GSH bead fluor: compound fluorescence on glutathione beads, profiling panel, artefact control, biophysical, 488/530 nm, flow cytometry; GSH beads flow cytometry, compound fluorescence 488/530 nm; hits give high values; fluorescence (KMESF) at 10 µM; hit rate 0.25% among 190,000; in the data active = fluorescence above about 89;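 also: glutathione beads carrying GST-tagged Bcl family fusion proteins plus one bare bead set; values are compound well signal with DMSO vehicle wells as background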
RGS7-Gao: RGS7-Galphao binding modulators, primary screen, biochemical, multiplexed bead flow cytometry. actives lie on both sides. binding response (% of control), % at 10 µM. hit rate 0.35% among 220,000. AID 1439, 2008; in the data active = binding response below about 49% or above about 150%; inconclusive = no clear call, values can overlap the other calls; inactive = in between;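 also: fluorescent Galphao held in activated GDP-AlF4 state binding bead-coupled RGS7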
Target sequence (P09471 whole entry, looked up): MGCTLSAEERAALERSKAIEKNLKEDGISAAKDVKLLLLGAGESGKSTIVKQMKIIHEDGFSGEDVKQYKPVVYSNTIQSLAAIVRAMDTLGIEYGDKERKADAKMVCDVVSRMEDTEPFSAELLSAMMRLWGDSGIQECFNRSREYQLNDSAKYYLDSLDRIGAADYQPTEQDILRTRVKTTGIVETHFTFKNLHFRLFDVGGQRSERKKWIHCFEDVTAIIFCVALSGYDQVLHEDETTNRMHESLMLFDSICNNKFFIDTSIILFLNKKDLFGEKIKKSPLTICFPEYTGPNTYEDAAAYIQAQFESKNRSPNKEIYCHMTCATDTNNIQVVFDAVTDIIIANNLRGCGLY
RGS16-Gao HTS: modulators of RGS16 binding to Galphao, primary screen, biochemical, human proteins, multiplexed bead flow cytometry. Regulator of G-protein signaling 16 (Homo sapiens) + Guanine nucleotide-binding protein …. bead-based flow cytometry RGS16-Galphao binding, fluorescence; actives lie on both sides. binding response (% of control), % at 10 µM. hit rate 0.38% among 220,000. AID 1441, 2008; call rule not given here;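 also: Galphao activated by GDP with aluminum fluoride before binding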
RGS4-Gao reg: modulators of RGS4 binding to Galphao, primary screen, biochemical, multiplexed bead flow cytometry; binding response (% of control), % at 10 µM; actives lie on both sides; Guanine nucleotide-binding protein G(o) subunit alpha (Homo sapiens), P09471; hit rate 0.33% among 220,000; in the data active = binding response below about 49% or above about 150%; inactive = in between;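 also: fluorescent Galphao activated with aluminum fluoride binding bead-coupled RGS4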
Avidin fluor: green autofluorescence of compounds with avidin beads – biophysical, 488/530 nm, flow cytometry, artefact control, profiling panel | fluorescence (KMESF) at 10 µM | hit rate 0.38% among 220,000 | compound fluorescence 488/530 nm; hits give high values | AID 1775, 2009; in the data active = fluorescence above about 47
RGS8-Gao reg: RGS8-Galphao binding modulators, primary screen, biochemical, multiplexed bead flow cytometry. hit rate 0.34% among 220,000. response (percent of control binding), % at 10 µM. actives lie on both sides. Guanine nucleotide-binding protein G(o) subunit alpha (Homo sapiens), P09471. AID 1423, 2008; in the data active = response below about 60% or above about 140%; inactive = in between;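 also: Galphao activated as the GDP aluminium fluoride complex binding bead-coupled RGS8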
* hit, by the source's call; ? = inconclusive; / = no result shown; [ ] = dose if it differs, or a comment. Shown are actives, neighbours in structure and some others; about 1.2% of the full set was active somewhere.

SMILES	GSH bead fluor	RGS7-Gao	RGS16-Gao HTS	RGS4-Gao reg	Avidin fluor	RGS8-Gao reg
O=C1CCC(C(=O)OCC(=O)c2ccccc2)N1 (configuration not stated)	10	69	75	75	8	79
Cc1nnc(SCc2ccc([N+](=O)[O-])cc2)o1	15	100	103	104	13	100
COc1ccc(Cn2nnnc2C(c2cc3cc(C)ccc3[nH]c2=O)N2CCOCC2)cc1 (configuration not stated)	23	98	99	98	15	99
O=C(Nc1ccc(Cl)c(Cl)c1)Nc1ccc(Br)cc1F	8	100	103	98	6	102
CCOc1ccccc1OCC(=O)Nc1nnc(C)s1	30	131	110	109	117*	104
COc1cccc(CNC(=O)CSc2ccc(-c3cccs3)nn2)c1	11	103	104	102	22	101
N#Cc1cc(-c2ccc(Cl)cc2)cnc1Sc1ccccc1	24	15*	1.3*	21*	-2	12*
COc1ccc(C=O)cc1COc1ccccc1F	3	91	45	92	8	82
Cc1cccc(-c2c3c(=O)n(C)c(=O)n(C)c3cn2CC2CCCO2)c1 (configuration not stated)	261*	99	87	84	6	93
COc1ccccc1NC(=O)Nc1ccnn1C1CCCCC1	266*	97	102	100	6	96
O=C(c1cccc([N+](=O)[O-])c1)N1CCN(c2n[nH]c(=O)[nH]c2=O)CC1	/	?	96	96	9	99
Cc1cc(C)n2nc(C(=O)OCCOc3cccc(Br)c3)nc2n1	253*	102	103	103	8	102
CC[n+]1c(/C=C2\C=C(C)CC(C)(C)C2)sc2ccccc21	29	105	91	98	11	94
O=C(Nc1nc2c(s1)CCCC2=O)c1cnccn1	269*	96	101	99	8	102
Cc1cc(C)cc(OCC(=O)OCC(=O)Nc2ccc(Cl)cn2)c1	16	105	103	105	8	107
CCOc1ccc(Cl)cc1S(=O)(=O)n1cnc2ccccc21	14	99	94	97	14	95
CCOc1ccccc1C(=O)NCCC(=O)O	17	109	253	115	6	134
O=C(CN1CCOCC1)N1CCN(S(=O)(=O)c2ccccc2)C1c1ccccc1 (configuration not stated)	14	105	99	101	59*	99
O=C(O)CNC(=O)CC1S/C(=N/N=C2\CSC(=O)N2)NC1=O (configuration not stated)	8	98	98	94	19	100
CCCCN(CCCC)CCCNC(=O)c1ccc2nc(-c3ccccc3NC(C)=O)c(=O)[nH]c2c1	11	101	100	100	11	101
Cc1cccnc1NC(=O)c1ccc(S(=O)(=O)N2CC(C)OC(C)C2)cc1 (configuration not stated)	18	103	107	101	12	103
C=CCNC(=O)/C(=C\C=C\c1ccccc1)NC(=O)c1ccc(OCCCC)cc1	19	13*	1.7*	20*	-2	12*
C/C(=N\NC(=O)c1cccc(N/N=C(\C)c2cc(O)ccc2O)c1)c1cc(O)ccc1O	15	?	96	98	8	98
CCCCNC(=O)COC(=O)CCC(=O)c1ccc(F)cc1	266*	103	104	103	8	101
N#Cc1ncc(Cl)c2ccccc12	/	?	108	108	7	104
SMILES	GSH bead fluor	RGS7-Gao	RGS16-Gao HTS	RGS4-Gao reg	Avidin fluor	RGS8-Gao reg
Cc1ccc(-n2cc(CNCC3CC(=O)N(C4CC4)C3)c(-c3cccc(C)c3)n2)cc1 (configuration not stated)	18	107	104	106	6	108
COc1ccc(OC)c(C2C=C(c3ccc(C)c(C)c3)Nc3nnnn32)c1 (configuration not stated)	53	112	102	106	51*	102
COC(=O)CSc1nc(-c2ccccc2)c2c(c1C#N)CCCC2	260*	103	105	99	6	99
NC(N)=N/N=C/c1ccc(Br)cc1	14	101	100	99	11	104
CCN(CC)c1ccc(/C=C(\C#N)C(=O)c2ccc(Br)cc2)cc1	151*	115	126	122	23	103
O=C(NC(=O)N1CCN(c2ccc([N+](=O)[O-])cn2)CC1)c1c(Cl)cccc1Cl	/	?	133	139	49*	117
NS(=O)(=O)c1ccc(CCNC(=O)c2cncc(Br)c2)cc1	21	110	95	99	50*	98
Cc1ccc(S(=O)(=O)N(C)Cc2nc(-c3ccncc3)no2)cc1	17	105	102	102	50*	101
C=CCNS(=O)(=O)c1cccc(C(C)=O)c1	11	103	106	103	16	103
COc1cc(/C=N/N=C/c2c[nH]c(=O)c(C#N)c2Nc2ccccc2)ccc1O	/	?	101	101	10	103
CN(CCOC(=O)CN1C(=O)c2ccccc2C1=O)C1=NS(=O)(=O)c2ccccc21	13	?	95	98	11	96
COC(=O)c1ccccc1NC(=O)c1cnn2c(C)cc(C)nc12	24	101	108	102	12	102
O=C(COC(=O)c1ccccc1Oc1ccccc1)NCc1ccco1	263*	97	92	91	7	101
O=c1c2ccccc2c(C=Nc2cccc(O)c2)c(O)n1-c1ccc2c(c1)OCO2	12	93	100	85	57*	98
CCCN(Cc1cc2cc(OC)ccc2[nH]c1=O)C(=O)c1ccco1	/	?	102	125	49*	100
O=C(O)c1cc2nc3c(c(C(F)(F)F)n2n1)CCc1ccccc1-3	9	1.4*	-6.0*	-12*	/	19*
CCN(CC)C(=O)[C@]1(c2ccccc2)C[C@@H]1CN	64	105	103	104	6	98
COCCNC(=O)C1(C)Oc2ccccc2NC1=O (configuration not stated)	260*	98	101	102	7	104
N#Cc1ccc(COC(=O)C2CCC(=O)N2)cc1 (configuration not stated)	258*	105	107	105	7	103
O=C(Nc1ccc(-c2nc3ccccc3[nH]2)cc1)c1ccc2c(c1)OCO2	15	100	98	99	10	101
Cc1ccc(CC2CC(=O)N(C(Cc3ccccc3)C(=O)O)C2=O)cc1 (configuration not stated)	13	121	110	106	30	104
CS(=O)(=O)c1ccc(SCC(=O)NC2CCS(=O)(=O)C2)c([N+](=O)[O-])c1 (configuration not stated)	15	108	90	99	8	96
COc1cc(-c2c(C#N)c(=O)[nH]c3c2c(C)nn3-c2ccccc2)ccc1O	17	109	101	103	48*	102

High-throughput results deposited in PubChem by NMMLSC.
